# Laboratory results as given in PubChem BioAssay (NCI).
# “And” between values parts separate entries of the source, which are not always exact repeats. Equal values may be shown once. Compounds without any hit were thinned out: in the full panel of roughly 83,000, 20% have a hit.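 Treatment: one concentration, 48 hours, 96-well format. Scoring: percent growth, with anything below 10 considered active.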 Unmarked numbers belong to inactive results. The source made the active and inactive calls.
# Tested on: MDA-MB-468 breast
# Experiment: NCI-60 one-dose screen, 48 h (100 = growth as untreated, 0 = no growth, -100 = all killed)
# Conditions: 10 µM unless noted
row,SMILES,growth
1,COc1nc2ccc(C)cc2cc1-c1nc2c(cnn2-c2ccccc2)c(=O)[nH]1,69.4%
2,CC(C)(C)c1ccc(Cn2cc(CSc3nc4ccccc4s3)nn2)cc1,93.6%
3,C[C@]12CC[C@@H]3c4ccc(O)cc4CC[C@H]3[C@@H]1C[C@H](O)[C@@H]2O,87.1%
4,Clc1ccc(CSc2nnc(-c3ccc(Cl)cc3)n2-c2ccccc2)cc1,64.8%
5,C=C1CC[C@@H](C(=O)OC)Cc2nc(C)ccc21,106%
6,CCOC(=O)C1=C(C)NC(SCc2nnc(-c3ccc(Cl)cc3)o2)=NC1c1ccc(Cl)cc1 (stereo not given),48.9%
7,CC1=NC2=NC(=O)/C(=C3/N=C(C)C=C(c4ccccc4)N3N)NN2C(c2ccccc2)=C1,109%
8,CC(=O)Nc1c(I)c(NC(C)=O)c(I)c(C(=O)O)c1I,115%
9,N#Cc1c(-c2cccs2)cc(-c2cnccn2)nc1SCC(=O)N/N=C/c1ccncc1,103%
10,O=C1c2ccccc2C2N1CCC1CCc3ccccc3N12 (stereo not given),95.1%
11,Cc1ccc(N=c2nc3sc4c(C)ccc(C)c4n3c(N)c2C#N)cc1,115%
12,O=C(Nc1cccc(N=Cc2c(O)ccc3ccccc23)c1)c1ccccc1,98.9%
13,CNC(=O)c1cccc(-c2ccc3c(N4CCOC[C@@H]4C)nc(N4CCOC[C@@H]4C)nc3n2)c1,-30.7% (active) and -22.8% (active)
14,CCNC(=O)Oc1ccc(/C(=C(/CC)Cc2ccccc2)c2ccc(OCCN3CCOCC3)cc2)cc1,46.1%
15,COc1ccc(-c2nc3c(c(-c4ccccc4)nn3-c3ccccc3)c(-c3ccc(N4CCN(C)CC4)cc3)c2C#N)cc1,79.2%
16,CN1CCN(CCNc2nccc(-c3c(-c4cccc(O)c4)nc4sccn34)n2)S1(=O)=O,79.4%
17,O=C(Nc1ccc(-n2ccc3c(NC(=O)c4ccccc4)ncnc32)cc1)Nc1ccc(Cl)c(Cl)c1,-36.7% (active)
18,O=C(NCc1cn(Cc2cccc(Oc3ccccc3)c2)nn1)c1cccnc1Nc1ccccc1,18.1%
19,COc1cc2c(Nc3ccc(Br)cc3F)ncnc2cc1OCC1CCN(C)CC1,-23.3% (active)
20,OC1(c2ccccc2)c2ccccc2N(c2ccccc2)c2ccc(Cl)cc21 (stereo not given),-75.3% (active)

row,SMILES,growth
1,O=C1CC2C=CCN2C=C1NC(=O)c1ccccc1 (stereo not given),98.9%
2,CCCCCCOc1ccc(/C=N/Nc2cc(C)nc3ccc(Br)cc23)cc1,-78.6% (active)
3,Clc1ccc(Cc2ccncc2)cc1,99.2%
4,C=CCNc1nc(O)c(/C=C2\C=Nc3ncccc32)s1,1.02% (active)
5,COc1ccc(/C=N/c2cc(C(C)(C)C)nn2-c2ccccc2)cc1,124%
6,N#Cc1c(-c2ccc(Cl)cc2)nc(SCc2ccc(F)cc2)nc1N1CCNCC1,-62.5% (active)
7,CC1=C[C@H]2c3c(c(O)c(O)c4oc5cc(O)cc(O)c5c(=O)c34)[C@H](c3cc(O)c(O)c4oc5cc(O)cc(O)c5c(=O)c34)[C@H]2C(C)(C)C1,3.99% (active) and -26.3% (active)
8,NC(=O)C(=Cc1ccc(Cl)cc1)C(N)=O,3.1% (active)
9,COc1cc2c(Nc3ccc(NC(=O)Nc4ccc(Cl)c(C(F)(F)F)c4)c(Cl)c3)ncnc2cc1OCCCN1CCN(C)CC1,-70.1% (active)
10,C#CCC(C(=O)OCC)C(=O)OCC,108%
11,O=C(/C=C/c1ccc([N+](=O)[O-])cc1)c1ccccc1,110%
12,CCOCc1nc2ccccc2c(=O)[nH]1,98.7%
13,CC1CCCCN1CCCNC(=O)c1ccc2c(c1)sc1nc(-c3ccc(F)cc3)cn12 (stereo not given),96.3%
14,c1ccc([P+](CCC[P+](c2ccccc2)(c2ccccc2)c2ccccc2)(c2ccccc2)c2ccccc2)cc1,23.7%
15,COc1cc(-c2ccc(-c3ccc(C(=N)N)s3)s2)cc(OC)c1OC,23.8%
16,COc1cc(/C=C2\CN(C)CC3=C2Nc2nc(SC)[nH]c(=O)c2C3c2cc(OC)c(OC)c(OC)c2)cc(OC)c1OC (stereo not given),39.5%
17,COc1cc(/C=C/C(=O)c2c(C)oc3nc[nH]c(=O)c23)ccc1O,113%
18,c1ccc(-c2nn(-c3ccccc3)[n+](-c3ccccc3-c3ccccc3)n2)cc1,-38.6% (active)
19,Nc1ncnc2c1ncn2C1CC(O)C(CO)O1 (stereo not given),113% and 99.9%
20,Nc1nc2c(ncn2[C@@H]2O[C@H](CS)[C@@H](O)[C@H]2O)c(=O)[nH]1,97.8%
